Shown are actives, neighbours in structure and some others; about 2.4% of the full set was active somewhere.
eIF4H inh – inhibitors of RNA binding by human eIF4H; Q15056; eIF4H fluorescence polarization binding assay; AID 2012; 290,000 compounds, 0.94% hits; inhibition, % at 35 µM;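 further: calls also rest on retests at 20 µM and on dose response follow-up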
MLLE-PAM2 inh – inhibitors of microRNA-mediated deadenylation, human PABP1 MLLE binding; 360,000 compounds, 0.36% hits; inhibition, % at 20 µM; AID 588489; GST-MLLE / FITC-PAM2 fluorescence polarization; P11940; in the data active means inhibition above about 35%, passing the limit was not always enough
M18AAP inhibitor – PfM18AAP enzyme inhibition; recombinant PfM18AAP, H-Glu-NHMec fluorogenic cleavage; inhibition, % at 7.35 µM; AID 1822; 290,000 compounds, 1.2% hits;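 active means inhibition above the campaign mean inhibition over all tested compounds plus 3 SD, cut at about 28% in these data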
PERK inh – human PERK inhibition, primary cell-based screen. Q9NZJ5. CHO PERK-DD fusion, SEAP luminescence translation reporter. inhibition, % at 5.6 µM. 220,000 compounds, 0.17% hits;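 active means inhibition above the mean inhibition of all tested compounds plus 3 SD, set separately per screening campaign, cut at about 2.9% in these data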;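 further: PERK kinase domain activated by AP20187 dimerizer at 100 nM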
Target sequence (Q9NZJ5 whole entry, looked up, the tested form may be a part): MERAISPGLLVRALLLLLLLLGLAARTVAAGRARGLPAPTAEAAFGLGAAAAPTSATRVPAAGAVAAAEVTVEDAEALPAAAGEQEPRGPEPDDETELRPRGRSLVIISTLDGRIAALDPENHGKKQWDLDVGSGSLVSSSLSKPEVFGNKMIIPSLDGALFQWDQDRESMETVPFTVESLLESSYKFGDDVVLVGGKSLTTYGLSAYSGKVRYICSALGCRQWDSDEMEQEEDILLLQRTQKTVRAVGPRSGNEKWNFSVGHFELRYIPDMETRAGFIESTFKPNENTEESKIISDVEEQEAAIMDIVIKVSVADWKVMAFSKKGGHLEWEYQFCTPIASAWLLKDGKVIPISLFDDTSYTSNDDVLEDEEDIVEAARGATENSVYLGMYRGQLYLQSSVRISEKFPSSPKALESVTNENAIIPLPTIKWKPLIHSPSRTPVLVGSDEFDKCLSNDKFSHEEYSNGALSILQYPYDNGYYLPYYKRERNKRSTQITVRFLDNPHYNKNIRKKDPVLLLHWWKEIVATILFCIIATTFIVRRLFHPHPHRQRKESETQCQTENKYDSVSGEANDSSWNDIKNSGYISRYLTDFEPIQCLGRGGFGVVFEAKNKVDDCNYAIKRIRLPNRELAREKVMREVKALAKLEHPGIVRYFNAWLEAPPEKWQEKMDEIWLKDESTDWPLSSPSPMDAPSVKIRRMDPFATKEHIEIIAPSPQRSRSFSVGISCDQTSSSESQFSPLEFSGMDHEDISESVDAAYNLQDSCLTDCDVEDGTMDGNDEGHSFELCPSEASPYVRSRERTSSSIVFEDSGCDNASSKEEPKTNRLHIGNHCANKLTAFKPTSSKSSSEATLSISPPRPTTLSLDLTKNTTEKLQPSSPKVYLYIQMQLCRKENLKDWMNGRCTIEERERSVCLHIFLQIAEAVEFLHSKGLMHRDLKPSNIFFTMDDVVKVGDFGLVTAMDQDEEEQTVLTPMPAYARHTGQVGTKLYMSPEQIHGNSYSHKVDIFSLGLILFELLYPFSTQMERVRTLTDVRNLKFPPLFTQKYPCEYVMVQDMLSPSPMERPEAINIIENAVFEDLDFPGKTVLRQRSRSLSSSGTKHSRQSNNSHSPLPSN
PABP FP inh – PABP-poly(A) binding inhibition | inhibition, % at 35 µM | P11940 | AID 2014 | 290,000 compounds, 1% hits | PABP-poly(A) RNA binding, fluorescence polarization;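 further: calls also rest on retests at 20 µM and on dose response follow-up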
eIF4E-4G inh – blocks eIF4E binding to eIF4G. TR-FRET eIF4E-eIF4GI(517-606) binding, 2 h. inhibition, % at 21.7 µM. 220,000 compounds, 0.37% hits. AID 782;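 active means inhibition above about 30%, limit read from the data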
Hits are given with their value; n = inactive; u = inconclusive; x = no result shown; + = active, no number; [ ] = remark or other dose. Unless noted, how the calls were made is not given here.

SMILES	eIF4H inh	MLLE-PAM2 inh	M18AAP inhibitor	PERK inh	PABP FP inh	eIF4E-4G inh
COc1ccc2c(c1)CCN1C2CCN2C(=O)CCC21 (stereo unspecified)	73	58	n	n	46	n
Cc1ccc2sc(C)[n+](CCC(C)S(=O)(=O)[O-])c2c1 (stereo unspecified)	n	41	n	n	n	n
COc1ccccc1CNC(=O)CN(C)S(=O)(=O)c1cccc2cccnc12	n	n	n	n	n	96
Cc1ccc(NC(=O)COC(=O)CSC(=S)N2CCOCC2)cc1	+	n	n	n	55	n
CCN(CC)c1ccc(N=Cc2ccccc2[N+](=O)[O-])cc1	n	n	n	n	n	n
CN(Cc1ccc(F)cc1)C(=O)c1sccc1-c1ccccc1	n	n	n	x	50	x
N#CC1=C(N)OC2=C(C(=O)CCC2)C1Cc1ccccc1 (stereo unspecified)	x	n	n	n	x	x
Cc1c(N2C(=O)/C(=C3\C(=O)N(CC(=O)O)c4ccccc43)SC2=S)c(=O)n(-c2ccccc2)n1C	n	52	n	n	n	n
CCN(CC)C(=O)c1ccc(/C=C/c2c[nH]c3ccccc23)[n+](C)c1	u	n	n	n	n	n
S=c1[nH]nc(-c2ccc(Cl)cc2)n1/N=C/C=C/c1ccco1	83	n	n	n	80	n
COc1cc(C(=O)NCC(C)C)cc(OC)c1OC	n	n	n	n	n	n
CCCC1=NN2C(=N)/C(=C\c3ccc(SCc4ccco4)o3)C(=O)N=C2S1	u	n	n	n	u	n
CC(/C=N/n1c(-c2cccnc2)n[nH]c1=S)=C\c1ccco1	76	n	n	n	51	n
NC(=O)CSc1nc(C23CC4CC(CC(C4)C2)C3)nc2ccccc12	n	n	n	n	59	n
CC(=O)N1CCN(c2ncnc3sc(-c4ccccc4)cc23)CC1	n	n	n	n	n	n
CC1Sc2ccc(S(=O)(=O)CCC(=O)N3CCN(c4cccc(Cl)c4)CC3)cc2NC1=O (stereo unspecified)	n	n	n	x	n	x
O=C(/C=C/c1ccc(Br)o1)Nc1nccs1	57	n	n	n	7.4	n
CCCNC(=O)Nc1ccc(NC(C)=O)cc1	n	n	n	n	n	n
COc1cc(NC(=S)Nc2ccc(Br)cc2Cl)c(OC)cc1Cl	n	n	n	n	n	n
CCC(C)[C@@H](C(=O)NCC1CCC(C(=O)O)CC1)n1nnc2ccccc2c1=O (stereo partly specified)	n	n	n	2.9	n	n
Cc1c(N2C(=O)/C(=C/c3ccccc3)SC2=S)c(=O)n(-c2ccccc2)n1C	n	n	n	n	n	n
CC(C)CS(=O)(=O)C1=NN2C(=N)/C(=C\c3ccc(OC(=O)c4ccco4)cc3)C(=O)N=C2S1	66.5	n	n	x	60.7	x
COc1ccc(/C(C)=N/Nc2ccc(C(=O)O)cc2)cc1OC	n	n	29	n	n	n
CCOc1ccc(NC(=O)c2cc(C3CC3)nc3c2cnn3C(C)C)cc1OC	x	n	x	x	x	x
NS(=O)(=O)c1ccc(O)c(N2C(=O)c3cccc4c(C(=O)O)ccc(c34)C2=O)c1	n	n	n	n	n	n
SMILES	eIF4H inh	MLLE-PAM2 inh	M18AAP inhibitor	PERK inh	PABP FP inh	eIF4E-4G inh
CC(=O)c1c(C)[nH]c(C(=O)COC(=O)c2ccc3c(=O)n4c(nc3c2)CCC4)c1C	n	n	n	n	n	n
COc1ccc(C(=O)O)cc1NC(=S)NC(=O)/C=C/c1ccc(C(C)C)cc1	n	38.8	n	x	n	x
CCCCNC(=O)[C@@H]1CC=C[C@@H]2CCN(C3CC3)C(=O)[C@@H]21	x	n	x	x	x	x
COC12CC(=O)C(C(C)=O)=C(O)C1(C)c1c(O)c(C)c(O)c(C(C)=O)c1O2 (stereo unspecified)	x	n	x	x	x	x
CC1C2C(c3ccccc3)N(C)C(=O)N(C)C2N(C)C(=O)N1C (stereo unspecified)	57	n	n	n	56	n
O=C(Nc1c2c(nn1-c1cccc(Cl)c1)CS(=O)(=O)C2)c1ccc2c(c1)OCO2	n	n	n	x	n	x
CCOC(=O)C(C(=O)Nc1nccs1)C1CCCCC1 (stereo unspecified)	n	n	n	n	n	n
CCCCCc1ccc(C(=O)CCCC)c(=S)[nH]1	n	38	n	n	n	n
CCN1CCN(C(=S)c2ccc(O)cc2)CC1	n	n	47	n	n	n
c1ccc(Nc2nc(CSc3ncn[nH]3)cs2)cc1	n	n	60.1	n	n	n
CCOC(=O)c1[nH]c2ccccc2c1NC(=S)Nc1cccc(C)c1	n	n	n	n	n	n
CCOc1ccc(-c2csc(NNC3=NCCCCC3)n2)cc1	n	37	n	n	n	n
CC(C)n1cc(CN2CCN(CCc3ccccc3)C(CCO)C2)cn1 (stereo unspecified)	n	n	n	n	n	n
COc1ccc(/C=C/C(=O)OCC(=O)N2c3ccccc3CC2C)c(OC)c1 (stereo unspecified)	x	n	x	x	x	x
COC/C=C/C1=CC2=CC(=O)C(C)(OC(=O)c3cnc4ccccc4n3)C(=O)C2=CN1c1ccc(CO)cc1 (stereo unspecified)	102.4	x	n	x	78.5	x
CN(C(=O)CSc1nc(C2CC2)n(-c2ccccc2)n1)C1CCS(=O)(=O)C1 (stereo unspecified)	x	n	x	x	x	x
CC1CCCC(C)N1C(=O)CN1C(=O)NC2(CCOc3ccccc32)C1=O (stereo unspecified)	x	n	x	x	x	x
O=C(Nc1nc(-c2ccccc2)cs1)Nc1ccc(F)cc1F	n	n	n	n	n	n
COc1ccc(-c2csc(NNC3=NCCCCC3)n2)cc1	n	x	n	n	n	n
O=C1CNC(=O)/C(=C/c2ccco2)N1	106	n	n	n	n	n
CCOc1cccc(/C=C2\NC(=S)N(c3ccccc3)C2=O)c1O	n	n	n	n	n	n
COc1cc(C(=O)NNC(=S)NC(=O)c2ccc(Cl)cc2)cc(OC)c1OC	11.5	n	n	n	n	n
CCOc1ccc(NC2=NC(C(=O)NCc3ccccc3)CC(=O)N2)cc1 (stereo unspecified)	n	n	n	n	n	n
O=c1cc(/C=C/c2cccs2)[nH]c2ccccc12	n	n	n	n	n	n
CC(=O)c1sc2nc(-c3ccco3)ccc2c1N	91	n	n	n	84	n
SMILES	eIF4H inh	MLLE-PAM2 inh	M18AAP inhibitor	PERK inh	PABP FP inh	eIF4E-4G inh
O=C(O)c1ccc(/C=N/NC(=O)c2ccc(CN3c4cccc5cccc(c45)S3(=O)=O)cc2)cc1	59	n	n	n	n	n
COC(=O)/C=c1/sc2nc3ccccc3n2c1=O	n	n	n	n	n	n
CC(=O)c1c(Cl)nc2cccc3c2c1-c1ccccc1C3=O	n	50	n	x	n	x
O=C(Nc1ccc(-n2cnnn2)cc1)C(c1ccccc1)c1ccccc1	n	n	n	n	62	n
COC1=C(c2ccccc2)C(=O)c2ccccc2C1=O	n	49	n	n	n	n
O=C(NNc1nc2c(F)cccc2s1)c1ccc(F)cc1	n	n	30.3	n	n	n
COc1cc(NC(=O)CN2CCN(CC(=O)Nc3ccccc3OC)CC2)cc(OC)c1	n	n	n	x	n	x
Cc1ccc(S(N)(=O)=O)cc1NC(=O)C1CC2CCC1C2 (stereo unspecified)	n	n	n	3.0	n	n
COc1ccc(N=C(C)C2=C(O)CSC2=O)cc1	n	n	n	n	n	n

High-throughput results (PubChem)
